# Measurements reported in the supplement of paper PMC8728848.
# This excerpt belongs to a sample that is enriched for the strongest signals.
# B1: MtEccB1 (Mycobacterium tuberculosis H37Rv), O69734 (protein)
# chain: MGLRLTTKVQVSGWRFLLRRLEHAIVRRDTRMFDDPLQFYSRSIALGIVVAVLILAGAALLAYFKPQGKLGGTSLFTDRATNQLYVLLSGQLHPVYNLTSARLVLGNPANPATVKSSELSKLPMGQTVGIPGAPYATPVSAGSTSIWTLCDTVARADSTSPVVQTAVIAMPLEIDASIDPLQSHEAVLVSYQGETWIVTTKGRHAIDLTDRALTSSMGIPVTARPTPISEGMFNALPDMGPWQLPPIPAAGAPNSLGLPDDLVIGSVFQIHTDKGPQYYVVLPDGIAQVNATTAAALRATQAHGLVAPPAMVPSLVVRIAERVYPSPLPDEPLKIVSRPQDPALCWSWQRSAGDQSPQSTVLSGRHLPISPSAMNMGIKQIHGTATVYLDGGKFVALQSPDPRYTESMYYIDPQGVRYGVPNAETAKSLGLSSPQNAPWEIVRLLVDGPVLSKDAALLEHDTLPADPSPRKVPAGASGAP
# Columns and labels:
# Assay in all cases: glycan array binding signal (z-score within array); higher = stronger binding
# Details in all cases: glycan notation: IUPAC condensed, linker removed
# Fuc(a1-2)Gal = molecular target: Fuc(a1-2)Gal
# Summary of the method: (§1)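 From the Consortium for Functional Glycomics database, 3228 arrays were curated, keeping only those whose protein sequence was available. Binding is given as a within-array Z-score averaged across arrays sharing a protein sequence and across linkers. Negative Z-scores can be read as non-binding.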
# [1] = molecular target: Fuc(a1-2)Gal(b1-4)GlcNAc(b1-3)Gal(b1-4)GlcNAc
# Summary of the method: as §1
# [2] = molecular target: Fuc(a1-2)Gal(b1-4)GlcNAc(b1-3)[Fuc(a1-2)Gal(b1-4)GlcNAc(b1-6)]GalNAc
# Summary of the method: as §1
# [3] = molecular target: Fuc(a1-2)[Gal(a1-3)]Gal(b1-3)GlcNAc(b1-3)GalNAc
# Summary of the method: as §1
# [4] = molecular target: Fuc(a1-2)[Gal(a1-3)]Gal(b1-4)GlcNAc(b1-2)Man(a1-3)[Fuc(a1-2)[Gal(a1-3)]Gal(b1-4)GlcNAc(b1-2)Man(a1-6)]Man(b1-4)GlcNAc(b1-4)GlcNAc
# Summary of the method: as §1
# [5] = molecular target: Fuc(a1-2)[Gal(a1-4)]Gal(b1-4)GlcNAc
# Summary of the method: as §1
# [6] = molecular target: Fuc(a1-2)[GalNAc(a1-3)]Gal
# Summary of the method: as §1
# [7] = molecular target: Fuc(a1-2)[GalNAc(a1-3)]Gal(b1-3)GlcNAc(b1-3)GalNAc
# Summary of the method: as §1
# [8] = molecular target: Fuc(a1-2)[GalNAc(a1-3)]Gal(b1-4)GlcNAc(b1-3)Gal(b1-4)GlcNAc
# Summary of the method: as §1
# [9] = molecular target: Fuc(a1-2)[GalNAc(a1-3)]Gal(b1-4)GlcNAc(b1-3)GalNAc
# Summary of the method: as §1
# Fuc(a1-3)GlcNAc = molecular target: Fuc(a1-3)GlcNAc
# Summary of the method: as §1
# [10] = molecular target: Fuc(a1-3)[Gal(b1-4)]GlcNAc(b1-2)Man
# Summary of the method: as §1
# [11] = molecular target: Gal(a1-3)Gal(b1-3)GlcNAc(b1-6)GalNAc
# Summary of the method: as §1
# Gal(a1-3)Gal(b1-4)Glc = molecular target: Gal(a1-3)Gal(b1-4)Glc
# Summary of the method: as §1
# Gal(b1-3)Gal = molecular target: Gal(b1-3)Gal
# Summary of the method: as §1
# [12] = molecular target: Gal(b1-3)GalNAc(b1-3)Gal(a1-4)Gal(b1-4)Glc
# Summary of the method: as §1
# [13] = molecular target: Gal(b1-3)GlcNAc(b1-2)Man(a1-3)[Gal(b1-3)GlcNAc(b1-2)Man(a1-6)]Man(b1-4)GlcNAc(b1-4)GlcNAc
# Summary of the method: as §1
# [14] = molecular target: Gal(b1-3)GlcNAc(b1-3)Gal(b1-3)GlcNAc
# Summary of the method: as §1
# [15] = molecular target: Gal(b1-3)GlcNAc(b1-3)Gal(b1-4)GlcNAc(b1-2)[Gal(b1-3)GlcNAc(b1-3)Gal(b1-4)GlcNAc(b1-6)]Man(a1-6)[Gal(b1-3)GlcNAc(b1-3)Gal(b1-4)GlcNAc(b1-2)Man(a1-3)]Man(b1-4)GlcNAc(b1-4)[Fuc(a1-6)]GlcNAc
# Summary of the method: as §1
# [16] = molecular target: Gal(b1-4)GlcNAc(b1-2)Man(a1-3)[Gal(b1-4)GlcNAc(b1-2)Man(a1-6)]Man(b1-4)GlcNAc(b1-4)GlcNAc
# Summary of the method: as §1
# [17] = molecular target: Gal(b1-4)GlcNAc(b1-2)Man(a1-6)[Man(a1-3)]Man(b1-4)GlcNAc(b1-4)GlcNAc
# Summary of the method: as §1
# [18] = molecular target: Gal(b1-4)GlcNAc(b1-2)[Gal(b1-4)GlcNAc(b1-6)]Man(a1-6)[Gal(b1-4)GlcNAc(b1-2)Man(a1-3)]Man(b1-4)GlcNAc(b1-4)GlcNAc
# Summary of the method: as §1
# [19] = molecular target: Gal(b1-4)GlcNAc(b1-3)Gal(b1-4)GlcNAc(b1-2)[Gal(b1-4)GlcNAc(b1-3)Gal(b1-4)GlcNAc(b1-6)]Man(a1-6)[Gal(b1-4)GlcNAc(b1-3)Gal(b1-4)GlcNAc(b1-2)Man(a1-3)]Man(b1-4)GlcNAc(b1-4)GlcNAc
# Summary of the method: as §1
# [20] = molecular target: Gal(b1-4)GlcNAc(b1-3)Gal(b1-4)GlcNAc(b1-3)Gal(b1-4)GlcNAc
# Summary of the method: as §1
# [21] = molecular target: Gal(b1-4)GlcNAc(b1-3)Gal(b1-4)GlcNAc(b1-3)Gal(b1-4)GlcNAc(b1-2)Man(a1-3)[Gal(b1-4)GlcNAc(b1-3)Gal(b1-4)GlcNAc(b1-3)Gal(b1-4)GlcNAc(b1-2)Man(a1-6)]Man(b1-4)GlcNAc(b1-4)GlcNAc
# Summary of the method: as §1
# [22] = molecular target: Gal(b1-4)GlcNAc(b1-3)Gal(b1-4)GlcNAc(b1-3)Gal(b1-4)GlcNAc(b1-3)Gal(b1-4)GlcNAc(b1-2)Man(a1-3)[Gal(b1-4)GlcNAc(b1-3)Gal(b1-4)GlcNAc(b1-3)Gal(b1-4)GlcNAc(b1-3)Gal(b1-4)GlcNAc(b1-2)Man(a1-6)]Man(b1-4)GlcNAc(b1-4)[Fuc(a1-6)]GlcNAc
# Summary of the method: as §1
# [23] = molecular target: Gal(b1-4)GlcNAc(b1-3)Gal(b1-4)GlcNAc(b1-3)Gal(b1-4)GlcNAc(b1-3)Gal(b1-4)GlcNAc(b1-2)[Gal(b1-4)GlcNAc(b1-3)Gal(b1-4)GlcNAc(b1-3)Gal(b1-4)GlcNAc(b1-3)Gal(b1-4)GlcNAc(b1-6)]Man(a1-6)[Gal(b1-4)GlcNAc(b1-3)Gal(b1-4)GlcNAc(b1-3)Gal(b1-4)GlcNAc(b1-3)Gal(b1-4)GlcNAc(b1-2)Man(a1-3)]Man(b1-4)GlcNAc(b1-4)[Fuc(a1-6)]GlcNAc
# Summary of the method: as §1
# [24] = molecular target: Gal(b1-4)GlcNAc(b1-3)Gal(b1-4)GlcNAc(b1-3)Gal(b1-4)GlcNAc(b1-3)Gal(b1-4)GlcNAc(b1-3)Gal(b1-4)GlcNAc(b1-3)Gal(b1-4)GlcNAc(b1-2)Man(a1-3)[Gal(b1-4)GlcNAc(b1-3)Gal(b1-4)GlcNAc(b1-3)Gal(b1-4)GlcNAc(b1-3)Gal(b1-4)GlcNAc(b1-3)Gal(b1-4)GlcNAc(b1-3)Gal(b1-4)GlcNAc(b1-2)Man(a1-6)]Man(b1-4)GlcNAc(b1-4)GlcNAc
# Summary of the method: as §1
binder,measurement,setting,value
B1,glycan array binding signal (z-score),Fuc(a1-2)Gal,-0.548
same,glycan array binding signal (z-score),[1],-0.199
same,glycan array binding signal (z-score),[2],-0.809
same,glycan array binding signal (z-score),[3],0.379
same,glycan array binding signal (z-score),[4],-0.471
same,glycan array binding signal (z-score),[5],-1.08
same,glycan array binding signal (z-score),[6],-0.459
same,glycan array binding signal (z-score),[7],0.901
same,glycan array binding signal (z-score),[8],-1.03
same,glycan array binding signal (z-score),[9],-0.767
same,glycan array binding signal (z-score),Fuc(a1-3)GlcNAc,-1.29
same,glycan array binding signal (z-score),[10],-0.707
same,glycan array binding signal (z-score),[11],-0.407
same,glycan array binding signal (z-score),Gal(a1-3)Gal(b1-4)Glc,0.359
same,glycan array binding signal (z-score),Gal(b1-3)Gal,0.485
same,glycan array binding signal (z-score),[12],-0.784
same,glycan array binding signal (z-score),[13],2.58
same,glycan array binding signal (z-score),[14],0.213
same,glycan array binding signal (z-score),[15],1.6
same,glycan array binding signal (z-score),[16],-1.33
same,glycan array binding signal (z-score),[17],2.86
same,glycan array binding signal (z-score),[18],-0.552
same,glycan array binding signal (z-score),[19],2.86
same,glycan array binding signal (z-score),[20],2.06
same,glycan array binding signal (z-score),[21],0.867
same,glycan array binding signal (z-score),[22],1.01
same,glycan array binding signal (z-score),[23],1.93
same,glycan array binding signal (z-score),[24],2.86
